# AHR activator – activates the human aryl hydrocarbon receptor | activation, % at 5 µM | AHR-responsive luciferase reporter cells, luminescence | hit rate 2.5% among 320,000; in the data active = activation above about 47%
# Target sequence (P35869 whole entry, looked up): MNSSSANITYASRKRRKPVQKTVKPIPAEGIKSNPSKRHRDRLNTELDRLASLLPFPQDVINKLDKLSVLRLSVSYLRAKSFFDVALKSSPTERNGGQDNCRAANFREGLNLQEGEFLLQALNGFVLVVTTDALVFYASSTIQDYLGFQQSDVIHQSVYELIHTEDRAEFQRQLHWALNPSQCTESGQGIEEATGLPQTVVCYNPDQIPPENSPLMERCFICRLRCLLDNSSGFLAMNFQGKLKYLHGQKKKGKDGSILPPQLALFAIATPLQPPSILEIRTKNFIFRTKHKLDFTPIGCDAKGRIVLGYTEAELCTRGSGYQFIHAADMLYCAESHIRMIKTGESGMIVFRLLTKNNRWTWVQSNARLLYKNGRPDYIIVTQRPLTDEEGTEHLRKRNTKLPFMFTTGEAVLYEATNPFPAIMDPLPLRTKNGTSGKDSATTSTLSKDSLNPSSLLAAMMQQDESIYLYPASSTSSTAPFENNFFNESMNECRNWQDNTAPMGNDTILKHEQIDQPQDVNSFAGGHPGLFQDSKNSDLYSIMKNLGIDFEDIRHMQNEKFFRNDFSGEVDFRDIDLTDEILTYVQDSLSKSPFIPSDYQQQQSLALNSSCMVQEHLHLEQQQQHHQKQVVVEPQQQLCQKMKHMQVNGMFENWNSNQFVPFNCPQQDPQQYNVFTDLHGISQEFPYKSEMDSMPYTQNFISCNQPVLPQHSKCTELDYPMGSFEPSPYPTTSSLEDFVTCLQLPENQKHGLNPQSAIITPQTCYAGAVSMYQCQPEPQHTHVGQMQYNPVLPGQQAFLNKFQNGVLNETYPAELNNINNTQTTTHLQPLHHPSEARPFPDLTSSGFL
# ssDAF-12 act – activates DAF-12 receptor from parasite S. stercoralis. HEK293 ssDAF-12/GRIP1 lit1-tk-luc reporter, luminescence; % of 3 µM dafachronic acid response. activation, % at 6.8 µM. hit rate 1% among 370,000. AID 652126;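 active = activation above the mean over all tested compounds plus 3 SD, cut at about 0.9% in these data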
# DAX1 inh-1 – inhibitors of DAX1 repression of SF-1 activated StAR promoter. HEK293T StAR-luciferase reporter, SF-1/DAX-1 repression relief. inhibition, % at 6.8 µM. hit rate 1.1% among 370,000. AID 652010;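 active = inhibition above the mean over all tested compounds plus 3 SD, cut at about 3.6% in these data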;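 also: higher inhibition means more luminescence from relief of DAX-1 repression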
# hgDAF-12 ag – agonists of H. glycines DAF-12 nuclear receptor. HEK293 GAL4-hgDAF12 UAS-luciferase reporter, agonist luminescence; normalized to butyrate control. activation, % at 6.8 µM. hit rate 1.8% among 370,000. AID 687014;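 active = activation above a cutoff set at the mean of all screened compounds plus 3 SD, cut at about 10% in these data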
# DAX1 inh-2 – inhibits human nuclear receptor DAX1. P51843. HEK293 Gal4-DAX1 luciferase reporter, luminescence. inhibition, % at 6.75 µM. hit rate 0.99% among 340,000. AID 504766;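 active = inhibition above the mean over all tested compounds plus 3 SD, cut at about 4.2% in these data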;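 also: inhibition shows as a rise in luminescence from relieved DAX1 repression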
# hcDAF12 agonist – activates DAF-12 receptor from parasite H. contortus; HEK293 hcDAF-12 lit1-tk-luc reporter, luminescence; 0% DMSO, 100% Δ7-dafachronic acid; activation, % at 6.8 µM; hit rate 1.4% among 370,000;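 active = activation above the mean of all tested compounds plus 3 SD, cut at about 5.5% in these data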
# A number is an active result; 0 = inactive; - = no result given. Compounds with a hit are over-represented: about 5.7% of the library has one in this group of screens.
SMILES,AHR activator,ssDAF-12 act,DAX1 inh-1,hgDAF-12 ag,DAX1 inh-2,hcDAF12 agonist
O=C(COc1cc(Cl)c(Cl)cc1Cl)N1CCN(c2ccccn2)CC1,0,0,0,0,-,0
COc1ccc(NC(=O)Nc2c(O)ccc3ccccc23)cc1,67,0,0,0,0,0
CCC(=O)Nc1nc(C)c(-c2csc(Nc3cccc(O)c3)n2)s1,0,0,0,0,0,0
N#CCn1c(CCl)nc2ccccc2c1=O,0,0,0,0,0,0
CCOC(=O)C1=C(COC(=O)Cc2ccccc2F)NC(=O)NC1C (configuration not stated),0,0,0,0,0,0
C=CCSc1n[nH]c(-c2ccc(OC)cc2)n1,0,0,0,12.1,0,0
Cc1cccc(NC(=S)/N=C(\N)Nc2nc(C)c3ccc(C)cc3n2)c1,57,0,0,0,0,0
Cc1cccc(N/C=C/C(=C(C#N)C#N)N(C)C)c1,48.2,0,0,0,0,0
CCC(C)(C)C(=O)Nc1nnc(CCc2ccccc2)s1,0,0,0,11,4.7,0
COC(=O)[C@]12C[C@H](CC(=O)N3CCN(C(=O)C4CC4)CC3)C(=O)N(Cc3ccc4c(c3)OCO4)C1=C[C@H](COCc1ccccc1)O[C@@H]2C,-,0,0,0,-,0
O=C1C(=O)N(Cc2ccc(-c3ccc(Cl)nc3)cc2)c2ccc(OC(F)(F)F)cc21,-,0,-,0,-,0
NC(=O)CCn1cnc2ccccc21,0,0,0,0,4.3,0
c1ccc2c(Nc3nc(N4CCOCC4)c4ccccc4n3)cccc2c1,71.1,0,0,0,0,0
Cc1sc2nc(SCC(=O)N3CCCC3)[nH]c(=O)c2c1C,59,0,0,0,0,0
CC(C)(C)CC(=O)Nc1ccc(-c2cn3cccnc3n2)cc1,0,0,0,0,0,0
CCOc1ccc(OCCOC(=O)CN(C)S(=O)(=O)c2ccc(NC(C)=O)cc2)cc1,0,0,0,0,0,0
N#C/C(=C\c1c(Cl)cccc1Cl)c1nc2ccccc2[nH]1,69,0,0,0,0,0
COc1ccc(C2CC(c3ccc4ccccc4c3OC(C)=O)=NN2C(C)=O)cc1 (configuration not stated),0,0,0,0,5.4,0
Cc1cc(=O)n2c(n1)NC(Nc1cccc(C)c1C)=NC2c1ccccc1 (configuration not stated),0,0,0,0,0,0
CCOCCCNc1ncnc2c1[nH]c1ccccc12,49.7,0,0,0,0,0
CCOC(=O)C1=C(C)N(CCCC(=O)O)C(=O)NC1c1cc2ccccc2c2ccccc12 (configuration not stated),0,0,0,0,-,0
FC(F)(F)c1nnc(-c2ccccc2)nc1N1CCOCC1,53,0,0,0,0,0
O=C(Nc1cccc(Cl)c1)OCCOc1ccccc1,-,0,0,0,6.0,0
COc1ccc(-c2nc3ccc(Cl)cn3c2Cc2ccsc2)cc1OC,-,0,0,0,-,0
Cc1cccc(NC(=O)Nc2cnccn2)c1,0,0,0,0,0,0
SMILES,AHR activator,ssDAF-12 act,DAX1 inh-1,hgDAF-12 ag,DAX1 inh-2,hcDAF12 agonist
O=C(N/N=C/c1cccnc1)c1cc(Br)ccc1O,0,0,0,12,0,0
O=[N+]([O-])c1cccc(C(=Nc2ccc(Cl)cc2)NO)c1,67,0,0,0,0,0
O=[N+]([O-])c1ccc(S(=O)(=O)N/N=C/c2ccsc2)cc1,-,0,0,0,0,0
O=c1c(N2CCOCC2)c(N2CCOCC2)c1=O,0,0,0,0,7.2,0
Cn1c2ccccc2n2c(=O)cc(-c3ccccc3)c(C#N)c12,0,0,0,0,5.4,0
COCCN(C(=O)COC(=O)c1ccc2c(c1)OCO2)c1c(N)n(Cc2ccccc2)c(=O)[nH]c1=O,-,0,0,0,4.4,0
O=C(CSc1nc2ccccc2s1)NCCOc1ccccc1,0,0,0,0,0,0
O=c1cccccc1NN=C1CCCCC1,0,0,0,11,5.8,0
Clc1ccc(Cn2cnc3ccccc32)cc1,0,0,0,0,0,0
CC(C)C[C@@H]1COc2cccc(N3CCCCC3)c2S(=O)(=O)N1,-,0,0,0,-,0
COc1ccccc1/C=C/C(=O)c1ccc(NC(C)=O)cc1,0,0,0,0,0,0
O=S(=O)(Nc1cccc(-c2ccc(N3CCCCCC3)nn2)c1)c1ccccc1Cl,0,0,0,0,0,0
O=C(c1ccco1)N(Cc1ccc(Cl)cc1)Cc1ccco1,0,0,0,0,0,5.7
Clc1cccc(-c2ccc3nccn3c2)c1Cl,-,0,0,0,-,0
Cc1ccc2cn[nH]c2c1[N+](=O)[O-],0,0,0,0,4.9,5.6
Cc1ccc(Cc2c(-c3cccc(Cl)c3)nc3ccc(C)cn23)cc1,-,0,0,0,-,0
COc1ccc(CN=C2NN=C(c3ccc(Cl)cc3)CS2)cc1,0,0,0,0,0,0
c1ccc(-c2cnc(-c3ccccn3)nn2)cc1,0,0,0,11,0,0
COC(=O)C1=C(C)N(Cc2cccc(C(F)(F)F)c2)C(=NCc2ccc(C(F)(F)F)cc2)NC1c1cccc(C(F)(F)F)c1 (configuration not stated),-,0,0,0,-,0
O=C(NCc1ccccc1)c1ccc(-c2ccccc2F)o1,0,0.9,0,0,0,0
COc1cccc(CN(CCC(=O)O)Cc2cccc(OC)c2)c1,-,0,0,0,0,0
CCOc1ccc2oc(C(=O)Nc3ccc(C)cn3)c(C)c2c1,-,0,0,0,0,0
COc1ccc(/C=C(\NC(=O)c2ccc(OC)cc2)C(=O)N2CCCCC2)cc1,-,0,0,0,0,0
Cc1ccc(NC(=O)Cc2nc(CN(C)CC(=O)Nc3ccc(C)cc3)cs2)cc1,0,0,0,0,0,0
Cc1nc(SC(C)C(=O)c2c(N)n(C)c(=O)n(C)c2=O)c2c(C)c(C)sc2n1 (configuration not stated),0,0,0,0,0,0
SMILES,AHR activator,ssDAF-12 act,DAX1 inh-1,hgDAF-12 ag,DAX1 inh-2,hcDAF12 agonist
COc1ccc(/C=N/NC(=O)CN(C)C(=O)OCc2ccccc2)cc1OC,0,0,0,0,0,0
COc1cc(N/C(N)=N/c2nc(C)cc(C)n2)cc(OC)c1,65,0,0,0,0,0
O=C(COc1ccccc1)NNc1nc2ccccc2s1,50,0,0,0,6.5,0
COCCOc1ccc(C(F)(F)F)cc1NC(=O)c1ccc(F)cc1,54,0,0,0,0,0
Cc1ccccc1NC(=O)c1ccc2c(c1)N(C)CCS2,0,0,3.6,12,0,0
Cc1ccc2nc(SCC(=O)Nc3ccc(C(N)=O)cc3)[nH]c2c1,0,0,0,0,0,0
COc1ccccc1-c1cccc2nccn12,-,0,0,0,-,0
COc1cc(Cl)c(C)cc1NC(=O)c1cccc(OC)c1OC,58.1,0,0,11.0,0,0
CCCSc1nsc(NC(=O)c2cccnc2OCC)n1,0,0,0,0,5.8,0
